From PubChem
DT40 TDP1 CPT: growth inhibition of DT40 Tdp1-/-;hTDP1 cells with camptothecin (screen for TDP1 inhibitors); chicken DT40 Tdp1-/-;hTDP1 cells + 20 nM CPT, ATP luminescence, 48 h; Potency, µM (doses to about 46.2 µM), without a hit: at the highest dose activity change, negative = growth inhibition, hits mostly inhibitors; 420,000 compounds, 12% hits; AID 686979; further: on the % scale 0 is the no-effect control and ±100 the full control effect; nearly all actives have a fitted effect of over 55% in size
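Chicken DT40 Tdp1-/- cells stably complemented with human TDP1 were seeded at 400 cells/well in medium containing 20 nM camptothecin, exposed to pin-transferred compounds, and grown at 37 °C for at least 48 hr. Viability was read as ATP luminescence.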
ATXN2 expr inh: inhibitors of ATXN2 expression; HEK-293 ATXN2-luciferase reporter, luminescence, 24 h; Potency, µM (titrated, usually from 57 µM), inactives show top-dose activity change, negative = inhibition, actives largely listed as inhibitors; 360,000 compounds, 0.72% hits; AID 1745845; further: on the % scale 0 is the no-effect control and ±100 the full control effect; nearly all actives have a fitted effect of over 55% in size
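qHTS (up to 57 uM final) was run with 24 h compound exposure of reporter cells at 37 °C. Each well was multiplexed: SteadyGlo luminescence measured ATXN2-luciferase expression after a fluorogenic Gly-Phe-AFC viability readout (25 uM final).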
ATXN viability: viability counter-screen for ATXN expression inhibitors; S2 cells (HEK-293 line with an ATXN2-luciferase reporter) viability, CellTiter-Fluor protease fluorescence, 24 h; Potency, µM (series often up to 56.7 µM), hits mostly cytotoxic; 400,000 compounds, 0.49% hits; AID 651635; further: nearly all actives have a fitted effect of over 40% in size
TGFb inhibitor: TGF-b pathway inhibition; 410,000 compounds, 1.2% hits; AID 588855; Potency, µM (titrated, usually from 46.1 µM), for inactives: at the top dose activity, negative = inhibition, usual class: inhibitors; HepG2 CAGA-GFP TGF-b/SMAD3 reporter, GFP fluorescence, 18 h; TGF-beta stimulated, 500 pg/mL final; further: on the % scale 0 is the no-effect control and ±100 the full control effect; nearly all actives have a fitted effect of over 65% in size
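HEPG2 CAGA-GFP cells (1000/well, DMEM with 1% FBS) were pre-incubated 2 h at 37 degrees C, given compound by pin tool, then stimulated with TGF-beta at 500 pg/mL final for 18 h before per-cell GFP fluorescence imaging.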
HepG2 viability: kills HepG2 cells in TGF-b inhibitor counter-screen | HepG2 CAGA-GFP viability, ATP luminescence, 18 h | Potency, µM (doses to about 46.1 µM), for the others: top-dose activity change, negative = cytotoxicity, most hits filed as cytotoxic | 410,000 compounds, 0.76% hits | AID 588856
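HepG2 CAGA-GFP cells (1000/well, DMEM with 1% FBS) received compound, then TGF-beta at 500 pg/mL final, and were incubated 18 hours at 37 degrees C. Viability was read by CellTiter-Glo luminescence. Media-only wells were set as complete cell-killing and DMSO as no toxicity.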
TDP1 cell noCPT: qHTS for Inhibitors of human tyrosyl-DNA phosphodiesterase 1 (TDP1): qHTS in cells in absence of CPT. Potency, µM (top dose mostly 46.2 µM), for the others: top-dose activity change, negative = growth inhibition, actives largely listed as inhibitors. 420,000 compounds, 15% hits. DT40 Tdp1-/- hTDP1 cells, no CPT, ATP luminescence, 48 h; further: on the % scale 0 is the no-effect control and ±100 the full control effect; nearly all actives have a fitted effect of over 55% in size
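Chicken DT40 Tdp1-/- cells stably complemented with human TDP1 were seeded at 400 cells/well with DMSO in place of 20 nM camptothecin. After compound pinning, cells grew at least 48 hr at 37 °C; viability read by CellTiter-Glo luminescence.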
The depositor's hits bear a star. Shown are actives, neighbours in structure and some others; about 17% of the full set was active somewhere. The call rests on the fitted dose curve; in most records, active means well fitted curve in the direction sought with a large enough effect; inconclusive means small, poorly fitted or top-dose-only effect, or another doubt; inactive means no such curve, though single readings can be large; an effect the other way counts as inactive or inconclusive. Potency means the concentration at half of the fitted maximal effect.

For Cc1noc(C)c1COc1ccccc1C(=O)N1CCN(S(=O)(=O)c2ccc(C(C)C)cc2)CC1 the results were DT40 TDP1 CPT inconclusive, ATXN viability inconclusive, TGFb inhibitor 6%, HepG2 viability 2% and TDP1 cell noCPT 16µM*.
CCc1ccc(OCC(=O)Nc2cccc3nsnc23)cc1 was read as DT40 TDP1 CPT -3%, ATXN2 expr inh 1%, ATXN viability inactive, TGFb inhibitor 0%, HepG2 viability -6% and TDP1 cell noCPT 20%.
Screening Cc1ccc(C)c(NC(=O)CSc2nc(=O)n(CCN3CCOCC3)c3c2CCCC3)c1 returned DT40 TDP1 CPT -12%, ATXN2 expr inh 8%, ATXN viability inactive, TGFb inhibitor 17%, HepG2 viability -17% and TDP1 cell noCPT -25%.
CCOC(=O)C1CCCN(CC(=O)Nc2c(C(=O)OC)[nH]c3ccc(Cl)cc23)C1 (centres undefined) was read as DT40 TDP1 CPT inconclusive, ATXN2 expr inh -1%, ATXN viability inactive, TGFb inhibitor -4%, HepG2 viability -6% and TDP1 cell noCPT inconclusive.
For CN1c2ccsc2C(O)=C(C(=S)Nc2ccccc2)S1(=O)=O the results were DT40 TDP1 CPT 15µM*, ATXN2 expr inh -9%, ATXN viability inactive, TGFb inhibitor 28%, HepG2 viability 0% and TDP1 cell noCPT 23µM*.
Cc1ccc2[nH]c3c(=O)n(CCN4CCNCC4)cnc3c2c1 was read as DT40 TDP1 CPT -2%, ATXN2 expr inh -4%, ATXN viability inactive, TGFb inhibitor -1%, HepG2 viability -6% and TDP1 cell noCPT -14%.
Screening COc1cccc(N2CCN(S(=O)(=O)c3cc4c(cc3C)N(C)CCO4)CC2)c1 returned DT40 TDP1 CPT inconclusive, ATXN2 expr inh 0%, ATXN viability inactive, TGFb inhibitor -29%, HepG2 viability -60% and TDP1 cell noCPT 16µM*.
`CN(C)c1ccc(N=Cc2cccc3ccccc23)cc1` gave DT40 TDP1 CPT 4.5µM*, TGFb inhibitor inconclusive, HepG2 viability -19% and TDP1 cell noCPT 4µM*.
Screening COc1cc(C(=O)Nc2ccc3nc4n(c(=O)c3c2)CCCCC4)cc(OC)c1OC returned DT40 TDP1 CPT inconclusive, ATXN2 expr inh 6%, ATXN viability inconclusive, TGFb inhibitor -2%, HepG2 viability -13% and TDP1 cell noCPT 23µM*.
Screening COc1ccc(OC)c(NC(=O)c2ccccc2OC(C)=O)c1 returned ATXN2 expr inh -2%, ATXN viability inconclusive, TGFb inhibitor -22% and HepG2 viability -19%.
For COc1ccc2nc(N3CCN(C(=O)C4COc5ccccc5O4)CC3)sc2c1 (centres undefined) the results were DT40 TDP1 CPT inconclusive, ATXN2 expr inh 6%, ATXN viability inactive, TGFb inhibitor 19%, HepG2 viability -22% and TDP1 cell noCPT inconclusive.
`COc1ccc(-n2c(N)cc(=O)nc2SCC(=O)NC2CCCCC2)cc1` gave DT40 TDP1 CPT -3%, ATXN2 expr inh -8%, ATXN viability inactive, TGFb inhibitor 17%, HepG2 viability -9% and TDP1 cell noCPT 2%.
For CCOC(=O)c1ccc(CN(Cc2ccc(F)cc2)S(=O)(=O)c2ccc(F)c(C(=O)Nc3cc(Cl)ccc3OC)c2)cc1 the results were DT40 TDP1 CPT 6%, TGFb inhibitor 2%, HepG2 viability 7% and TDP1 cell noCPT -2%.
CCN(CC)CCNC(=O)c1ccc(NC(=O)c2cn(-c3ccc(F)cc3)nc2-c2cccc(OC)c2)cc1 was read as DT40 TDP1 CPT inconclusive, ATXN2 expr inh inconclusive, ATXN viability 28µM*, TGFb inhibitor inconclusive, HepG2 viability inactive and TDP1 cell noCPT inconclusive.
COc1ccc(C(=O)c2c(C)oc3ccc(O)c(CN4CCOCC4)c23)cc1 was read as DT40 TDP1 CPT inconclusive, ATXN2 expr inh -19%, ATXN viability inactive, TGFb inhibitor -16%, HepG2 viability -17% and TDP1 cell noCPT 18µM*.
COc1ccc(-c2nc3c4ccccc4ccn3c2Cc2ccccc2C(F)(F)F)cc1OC was read as DT40 TDP1 CPT inconclusive, ATXN2 expr inh 33%, ATXN viability inactive, TGFb inhibitor inconclusive, HepG2 viability -26% and TDP1 cell noCPT 16µM*.
Screening CCc1ccccc1NC(=O)CSC1=C(C#N)C(c2ccc(O)c(OC)c2)C2=C(CCCC2=O)N1 (centres undefined) returned DT40 TDP1 CPT 21µM*, ATXN2 expr inh 0%, ATXN viability inactive, TGFb inhibitor inconclusive, HepG2 viability 0% and TDP1 cell noCPT 23µM*.
`Cc1ccc(S(=O)(=O)c2[nH]c(-c3ccccc3)nc2SC(C)C(=O)O)cc1` (centres undefined) gave DT40 TDP1 CPT 1%, ATXN2 expr inh 5%, ATXN viability inactive, TGFb inhibitor 26%, HepG2 viability 3% and TDP1 cell noCPT inconclusive.
`CC(C)(C)OC(=O)N1CCC(c2c(C(=O)NCCN3CCC(Cc4ccccc4)CC3)cnn2-c2ccc(F)cc2)CC1` gave DT40 TDP1 CPT 5.2µM*, TGFb inhibitor inconclusive, HepG2 viability -110% and TDP1 cell noCPT 5.2µM*.
Screening COc1ccc(Cl)cc1C(=O)NNC(=O)c1nn(C)c(=O)c2ccccc12 returned DT40 TDP1 CPT inconclusive, ATXN viability inconclusive, TGFb inhibitor inconclusive, HepG2 viability -13% and TDP1 cell noCPT 16µM*.
COc1ccc(OC)c(-c2cc(C(=O)Nc3cccc(Cl)c3C)no2)c1 was read as DT40 TDP1 CPT -16%, ATXN2 expr inh 10%, ATXN viability inactive, TGFb inhibitor 3%, HepG2 viability -38% and TDP1 cell noCPT -28%.
For CCc1nc(N)c(C#N)c(-c2ccncc2)c1C the results were DT40 TDP1 CPT -23%, ATXN2 expr inh 3%, ATXN viability inactive, TGFb inhibitor 1%, HepG2 viability 14% and TDP1 cell noCPT 6%.
Screening CCCCNC(=O)CCCCCn1c(=O)[nH]c2ccccc2c1=O returned DT40 TDP1 CPT -28%, TGFb inhibitor -22%, HepG2 viability 4% and TDP1 cell noCPT inconclusive.
O=C(OCC#CCSc1nnc(-c2cccc3ccccc23)o1)c1ccco1 was read as DT40 TDP1 CPT -10%, ATXN2 expr inh -11%, ATXN viability inactive, TGFb inhibitor 32%, HepG2 viability -29% and TDP1 cell noCPT -20%.
